Bioassay records from PubChem.
Rows were chosen to be rich in hits. Some 19% of all compounds tested hit in one or more screens of this group.
IL-1B inflam inh = inhibitors of inflammasome signaling (IL-1 beta secretion) | THP-1 LPS/ATP IL-1B secretion, AlphaLISA, 16 h; active compounds read low | activity change, % at 57.5 µM | 4.7% of 360,000 active | AID 743279; in the data active = activity change below about -50%; inconclusive = mostly about -30% to -49%; note: % is set by controls: 0 for no effect and ±100 for the full control effect
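Secreted IL-1B measured by AlphaLISA bead assay after 16 h compound exposure of THP-1 cells; compounds (final up to 57.5 uM) added 1 h before LPS (250 ng/mL) and ATP (1.25 mM) stimulation; lower signal means less secretion.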
TDP1 cell CPT = DT40-hTDP1 cell growth loss with CPT; Potency, µM (highest dose often 46.2 µM), inactives show at the top dose activity change, negative = growth inhibition, most hits filed as inhibitors; 12% of 420,000 active; chicken DT40 Tdp1-/-;hTDP1 cells + 20 nM CPT, ATP luminescence, 48 h; note: potency is the fitted concentration of half-maximal effect; % is set by controls: 0 for no effect and ±100 for the full control effect; nearly all actives have a fitted effect of over 55% in size
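Chicken DT40 Tdp1-/- cells stably complemented with human TDP1 were seeded at 400 cells/well in medium containing 20 nM camptothecin, exposed to pin-transferred compounds, and grown at 37 °C for at least 48 hr. Viability was read as ATP luminescence.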
MCF10A rereplic = DNA re-replication induction in MCF 10a cells. Potency, µM (highest dose often 46.1 µM), inactives show top-dose activity, positive = re-replication, most hits filed as activators. MCF 10A DNA re-replication, Hoechst nuclear intensity, 48 h. AID 624296. 2.9% of 350,000 active; note: potency is the fitted concentration of half-maximal effect; % of control where 0% means no effect; nearly all actives have a fitted effect of over 50% in size
BCR signal inh = inhibitors of chronic active B-cell receptor signaling; ABC-DLBCL IkBa-CBG/CBR reporter, luminescence ratio, 4 h; Potency, µM (top dose mostly 46.1 µM), for inactives: top-dose activity change, negative = inhibition, usual class: inhibitors; 0.05% of 340,000 active; active = well fitted inhibition curve with a large enough effect in the signal ratio, with a control signal flat, not every such curve was filed as active; inconclusive = small, poorly fitted or top-dose-only effect, or effect the other way, or a change in a side signal; the % refers to the signal ratio;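 note: potency is the fitted concentration of half-maximal effect; plate controls were basal doxycycline-induced cells for no effect and cells given 10 µM MG132 for full effect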
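Doxycycline induced both beetle luciferases in TMD8 lymphoma cells; IKK-driven degradation limits the IkappaBalpha-fused green signal, while red luminescence normalises for cell number and nonspecific effects. Compounds tested up to 46 uM, 4 hrs.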
TDP1 cell noCPT = qHTS for Inhibitors of human tyrosyl-DNA phosphodiesterase 1 (TDP1): qHTS in cells in absence of CPT; DT40 Tdp1-/- hTDP1 cells, no CPT, ATP luminescence, 48 h; Potency, µM (series often up to 46.2 µM), inactives show at the highest dose activity change, negative = growth inhibition, actives largely listed as inhibitors; 15% of 420,000 active; note: potency is the fitted concentration of half-maximal effect; % is set by controls: 0 for no effect and ±100 for the full control effect; nearly all actives have a fitted effect of over 55% in size
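Cells were dispensed at 400 per well, compounds added by pin tool, plates incubated ≥48 hr at 37 °C, then CellTiter-Glo added for 30 min at room temperature before luminescence reading. Line: DT40 Tdp1-/- complemented with hTDP1; camptothecin omitted.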
SW480 rerep = induces DNA re-replication in SW480 colon adenocarcinoma cells | SW480 DNA re-replication, Hoechst DNA content imaging, 48 h | Potency, µM (highest dose often 46.1 µM), for the others: at the top dose re-replication activation, usual class: activators | 1.8% of 340,000 active | AID 624297; note: potency is the fitted concentration of half-maximal effect; % of control where 0% means no effect; nearly all actives have a fitted effect of over 55% in size
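Hoechst fluorescence of nuclei (405 nm excitation, 500-530 nm emission) measured by plate-scanning imager after 48 hr compound exposure at 37 C; re-replication scored as increased number of nuclei with elevated intensity.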
Active calls of the source: *; i = inactive; ? = inconclusive; . = no result given. Unless noted, calls come from the whole dose curve; as a rule, active = well fitted curve in the direction sought with a large enough effect; inconclusive = small, poorly fitted or top-dose-only effect, or another doubt; inactive = no such curve, though single readings can be large; an effect the other way counts as inactive or inconclusive.

SMILES	IL-1B inflam inh	TDP1 cell CPT	MCF10A rereplic	BCR signal inh	TDP1 cell noCPT	SW480 rerep
O=C(NCCCN1CCCCCC1)c1ccc2c(Cl)c3c(nc2c1)CCCC3	-71.4*	-89.6%	?	?	-75.0%	34.5%
COc1ccc(/C=N\NC(=O)c2cccc(Br)c2)c(OC)c1	1.1	23.1%	-2.7%	-15.2%	2.4%	-1.8%
O=C(c1ccc(COc2c(F)c(F)c(F)c(F)c2F)o1)N1CCOCC1	0.7	-18.2%	20.3%	?	?	?
COc1ccc(CN(C)C[C@@H]2OCc3cnnn3CCCC(=O)N([C@@H](C)CO)C[C@H]2C)cc1	21.0	-17.9%	.	.	-27.8%	.
COC(=O)c1cc(NS(=O)(=O)c2ccc(NC(C)=O)cc2)ccc1Cl	-73.6*	?	-5.3%	-3.1%	?	-27.0%
Cc1nc(C)c(-c2csc(NCc3ccco3)n2)s1	-5.4	?	3.9%	?	?	7.5%
COc1nnc(-c2ccc(N3CCCCC3)c(N)c2)c2ccccc12	?	7.31µM*	?	.	8.2µM*	7.2%
COc1ccc(C(=O)NCCS(=O)(=O)N2CCN(Cc3ccccc3)CC2)cc1	-5.7	-20.0%	-2.0%	-7.0%	29.1µM*	-452.7%
CCc1ccc2[nH]c(=O)c(CN(CCCN3CCOCC3)C(=O)Nc3ccccc3)cc2c1	0.0	23.1µM*	18.8%	?	20.6µM*	8.4%
S=C(Nc1ccccc1Oc1ccccc1)NC1CCCC1	-8.8	?	2.6%	2.2%	18.4µM*	5.5%
COc1ccc(Nc2ncc3c(n2)CCN(Cc2ccc(Br)s2)C3)c(OC)c1	.	20.6µM*	.	.	13µM*	.
O=C(NC(=S)Nc1ccc(Cl)cc1)c1ccccc1	-17.4	13.8%	0.9%	?	3.2%	6.6%
Cc1cc2cc(CN(Cc3cccs3)C(=S)NCc3ccco3)c(=O)[nH]c2cc1C	-7.2	?	-0.9%	?	?	1.3%
CCN1CCN(C(=O)C(C)Sc2nc3nc(C)cc(C)n3n2)CC1 (stereo not drawn)	-51.4*	5.6%	-28.9%	3.8%	-7.3%	3.6%
COc1cccc(-c2cnc3c(NC(C)=O)cc(-c4ccc(C(=O)NC5CC5)cc4)cn23)c1	?	?	.	.	13µM*	.
CCn1cc(C(=O)NCc2ccc(Cl)cc2)c(=O)c2cc(S(=O)(=O)N3CCOCC3)ccc21	-1.5	20.6µM*	13.3%	-2.8%	23.1µM*	-11.4%
Cc1cccc(-c2ccc3[nH]c4c(c3c2)CCN2C[C@@H]([C@H](C)O)[C@@H](N(C)C(=O)NC3CCCCC3)C[C@@H]42)c1	-14.7	13µM*	.	.	?	.
COc1ccc(C2=C/C(=C\c3ccccc3OC(C)=O)C(=O)O2)cc1	-3.3	20.6µM*	7.9%	?	14.6µM*	-1.1%
CN1C(=O)c2ccccc2Sc2ccc(NC(=O)COc3ccc(F)cc3)cc21	.	16.4µM*	.	?	7.31µM*	.
[O-][N+](=NC1C=Cc2ccccc21)C1C=Cc2ccccc21 (stereo not drawn)	.	-4.5%	.	.	-16.3%	.
Cc1nc2c(O)c3c(c(O)c2nc1C)C1C=CC3CC1	0.0	0.461µM*	5.17µM*	.	0.517µM*	3.26µM*
COc1ccc(-c2n(Cc3ccccc3)c3ccccc3[n+]2Cc2ccccc2)cc1	-87.2*	0.461µM*	3.8%	?	0.259µM*	?
COc1ccc(C(c2nnnn2C(C)C)N2CCN(C(=O)c3ccco3)CC2)cc1 (stereo not drawn)	-12.1	5.2%	1.3%	8.0%	-6.0%	-5.8%
COc1cccc(N2CCN(C(=O)c3ccc(CSc4nc5ccncc5[nH]4)cc3)CC2)c1	18.4	18.4µM*	14.0%	?	18.4µM*	-0.7%
Cc1cc(-n2cnnn2)cc(C)c1S(=O)(=O)NCCOc1ccccc1	-1.3	0.2%	-3.0%	-7.3%	-8.8%	6.3%
SMILES	IL-1B inflam inh	TDP1 cell CPT	MCF10A rereplic	BCR signal inh	TDP1 cell noCPT	SW480 rerep
N=c1oc2ccccc2cc1C(=O)Nc1ccccc1	6.3	-9.1%	5.3%	?	-28.9%	-3.3%
CCOc1ccccc1N(CC(=O)Nc1cccc2ccccc12)S(C)(=O)=O	4.8	-8.9%	11.7%	-1.5%	2.4%	-63.5%
CC(C)c1ccc(-c2noc(SCC(=O)N(C)c3ccc(F)cc3)n2)cc1	.	25.9µM*	.	.	23.1µM*	.
Cc1ccc2oc(=O)c3cc(C(=O)Nc4ccccc4C(N)=O)sc3c2c1	.	7.6%	.	.	2.4%	.
CC(C)(C)c1ccc(CC(=O)N2CCC2(C)C(=O)NS(=O)(=O)c2ccccc2)cc1 (stereo not drawn)	-73.8*	-3.1%	.	.	5.2%	.
CCN1C(=O)CSC1=Nc1ccc(C(=O)OC)cc1	34.1	-6.5%	.	.	-11.7%	.
CCOC(=O)c1ccccc1NC(=O)CN(c1ccc(OCC)cc1)S(C)(=O)=O	.	.	.	19.0%	.	.
COc1ccc(N2C(=O)c3ccc(C(=O)Nc4ccccc4O)cc3C2=O)cc1	-10.6	-14.6%	2.91µM*	-2.2%	3.4%	-40.7%
Cc1ccc(C2(C)NC(=O)N(CC(=O)Nc3cc(S(=O)(=O)N(C)C)ccc3C)C2=O)cc1 (stereo not drawn)	-16.3	?	19.0%	-2.6%	?	?
C[C@H](O)[C@@H]1CN2CCc3c([nH]c4ccccc34)[C@@H]2C[C@@H]1N(C)C(=O)NC1CCCCC1	6.7	?	.	.	?	.
O=C(OCC(O)C(O)C(O)COC(=O)c1ccccc1)c1ccccc1 (stereo not drawn)	0.1	11.7%	1.5%	.	2.8%	-21.6%
CC(C)N=C(NS(=O)(=O)c1ccc(Br)cc1)c1ccc(Cl)cc1	-9.6	4.2%	-1.7%	-0.9%	6.7%	-22.2%
Cc1cc(C(C)(C)C)ccc1OCCn1ccnc1	28.9	?	?	?	?	0.4%
O=C(COCc1cc(-c2ccc3c(c2)OCO3)on1)NCc1ccc(F)cc1	.	?	.	.	-21.5%	.
CC(=O)c1c(C)[nH]c(C(=O)CN2C(=O)NC(CCc3ccccc3)C2=O)c1C (stereo not drawn)	0.0	?	-10.4%	5.6%	-1.9%	-0.5%
COc1ccc(CCNc2ncnc3c2[nH]c2cc(OC)c(OC)cc23)cc1OC	.	4.61µM*	18.4µM*	?	6.51µM*	18.4µM*
Cc1ccccc1NC(=S)NC(=O)/C=C/c1ccco1	-19.2	-19.9%	10.2%	1.6%	-12.2%	?
CC1(C(=O)Nc2cccc3ccccc23)CCN1C(=O)Cc1ccc(Cl)cc1Cl (stereo not drawn)	-22.2	-105.3%	.	.	?	.
CC1CCC2(CC1)NC(=O)N(CC(=O)N1CCN(C(=O)c3ccco3)CC1)C2=O (stereo not drawn)	1.3	3.0%	-7.6%	1.7%	3.2%	-1.8%
N#CC1=C(N)NC(SCc2ccccc2)=C(C#N)C12CCCC2	2.4	?	18.4µM*	?	18.4µM*	?
